# Reference: PubChem BioAssay (NCATS)
# Results filed as inconclusive are left out. Calls of active or inactive are those of the source. Calls come from the whole dose curve; as a rule, active = well fitted curve in the direction sought with a large enough effect; inconclusive = small, poorly fitted or top-dose-only effect, or another doubt; inactive = no such curve, though single readings can be large; an effect the other way counts as inactive or inconclusive.
# Legend:
# [1] = qHTS of pediatric cancer cell lines to identify multiple opportunities for drug repurposing: Primary screen for control Hh wild type fibroblast cells (AID 1347106); note: nearly all actives have a fitted effect of over 55% in size
# Outline: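 Cells (500-1,000/well) in growth media were settled 5 h at 37 degrees C, then given compounds for 48 h. Viability was read as CellTiter-Glo luminescence. Primary runs used MIPE at 11 points (0.78 nM-46 µM) and NPC at 8 points (0.59 nM-46 µM); follow-ups used 11 points.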
# [2] = qHTS of pediatric cancer cell lines to identify multiple opportunities for drug repurposing: Primary screen for Rh41 cells (AID 1347108); note: nearly all actives have a fitted effect of over 70% in size
# Outline: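 ATP-based luminescence (CellTiter-Glo) quantifies viability after a 48-hour exposure. Compounds are dosed across 8 or 11 final concentrations; DMSO and 2.3 µM bortezomib serve as controls.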
# [3] = qHTS of pediatric cancer cell lines to identify multiple opportunities for drug repurposing: Confirmatory screen for NB1643 cells (AID 1347109); note: nearly all actives have a fitted effect of over 45% in size
# Outline: (§1)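 Viability after 48 h compound treatment at 37C, 500-1,000 cells/well, read as ATP luminescence with CellTiter-Glo. Primary screens used 11-point (MIPE, 0.78 nM-46 µM) or 8-point (NPC, 0.59 nM-46 µM) final concentrations; follow-up screens used 11-point dilutions.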
# [4] = qHTS of pediatric cancer cell lines to identify multiple opportunities for drug repurposing: Confirmatory screen for A673 cells (AID 1347110); note: nearly all actives have a fitted effect of over 65% in size
# Outline: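 Forty-eight-hour viability assay. Follow-up compounds ran at 11-point dilutions; positive control bortezomib at 2.3 uM final, neutral control DMSO.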
# [5] = qHTS of pediatric cancer cell lines to identify multiple opportunities for drug repurposing: Confirmatory screen for SK-N-MC cells (AID 1347111);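 note: cells exposed to compound for 48 h before the readout; nearly all actives have a fitted effect of over 70% in size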
# Outline: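 SK-N-MC cells at 500-1,000 cells/well in growth media were pre-incubated 5 h, then exposed to compounds at 11-point dilutions for 48 h at 37 degrees C, 5% CO2. Viability was read as CellTiter-Glo luminescence.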
# [6] = qHTS of pediatric cancer cell lines to identify multiple opportunities for drug repurposing: Confirmatory screen for BT-12 cells (AID 1347112); note: nearly all actives have a fitted effect of over 55% in size
# Outline: as §1
# [7] = qHTS of pediatric cancer cell lines to identify multiple opportunities for drug repurposing: Confirmatory screen for LAN-5 cells (AID 1347113); note: nearly all actives have a fitted effect of over 65% in size
# Outline: as §1
# [8] = qHTS of pediatric cancer cell lines to identify multiple opportunities for drug repurposing: Confirmatory screen for DAOY cells (AID 1347114); note: nearly all actives have a fitted effect of over 65% in size
# Outline: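 Viability measured as metabolically active cells via CellTiter-Glo luminescence following 48 hours of compound exposure, 11-point dilutions in confirmatory testing. 500-1,000 cells/well plated 5 hours before dosing; controls were DMSO and 2.3 µM bortezomib.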
# [9] = qHTS of pediatric cancer cell lines to identify multiple opportunities for drug repurposing: Primary screen for Rh30 cells (AID 1347107); note: nearly all actives have a fitted effect of over 75% in size
# Outline: as §1
# Potency is the fitted concentration of half-maximal effect.
SMILES,Potency [1],Potency [2],Potency [3],Potency [4],Potency [5],Potency [6],Potency [7],Potency [8],Potency [9]
CNC(=O)c1ccc(-c2cnc3ncc(Cc4ccc5ncccc5c4)n3n2)cc1F,inactive,inactive,–,–,–,–,–,–,–
Nc1ncnc2c1c(-c1cnc3[nH]ccc3c1)nn2C1CCCC1,1320 nM (active),935 nM (active),8270 nM (active),3690 nM (active),1650 nM (active),3690 nM (active),1470 nM (active),–,–
CC[C@@H]1C(=O)N(C)c2cnc(Nc3ccc(C(=O)NC4CCN(C)CC4)cc3OC)nc2N1C1CCCC1,23500 nM (active),–,3290 nM (active),36.9 nM (active),46.5 nM (active),16500 nM (active),5220 nM (active),–,–
O=C(C=Cc1cccnc1)NCCCCC1CCN(C(=O)c2ccccc2)CC1,inactive,118 nM (active),inactive,inactive,inactive,inactive,inactive,inactive,–
Nc1cccc(-c2cc3c(Oc4cccc(O)c4)ncnc3[nH]2)c1,inactive,5900 nM (active),–,–,–,–,–,–,–
C=CCn1c(=O)c2cnc(Nc3ccc(N4CCN(C)CC4)cc3)nc2n1-c1cccc(C(C)(C)O)n1,inactive,469 nM (active),–,2610 nM (active),–,10400 nM (active),–,1850 nM (active),–
Cc1cn2cc(C(=O)N(C)CCO)cc(N[C@@H]3CCOc4cccc(C)c43)c2n1,inactive,inactive,–,–,–,–,–,–,–
O=c1[nH]nc(Sc2ncc([N+](=O)[O-])s2)n1-c1ccc2c(c1)OCCO2,14800 nM (active),6620 nM (active),7370 nM (active),9270 nM (active),5850 nM (active),9270 nM (active),7370 nM (active),23300 nM (active),10500 nM (active)
COc1cc2c(NC3CCN(C(C)C)CC3)nc(C3CCCCC3)nc2cc1OCCCN1CCCC1,20900 nM (active),11800 nM (active),23300 nM (active),18500 nM (active),4140 nM (active),–,–,9270 nM (active),18700 nM (active)
CN1CCN(Cc2ccc(NC(=O)Nc3ccc(Oc4cc(NC(=O)C5CC5)ncn4)cc3)cc2C(F)(F)F)CC1,8330 nM (active),469 nM (active),1850 nM (active),131 nM (active),131 nM (active),465 nM (active),1040 nM (active),522 nM (active),20900 nM (active)
CC(C)(C)NC(=O)[C@H]1CN(Cc2cccnc2)CCN1C[C@@H](O)C[C@@H](Cc1ccccc1)C(=O)N[C@H]1c2ccccc2C[C@H]1O,inactive,3720 nM (active),–,inactive,–,inactive,inactive,–,–
CCN1CCN(Cc2ccc(-c3cc4c(N[C@H](C)c5ccccc5)ncnc4[nH]3)cc2)CC1,inactive,–,13500 nM (active),479 nM (active),851 nM (active),26900 nM (active),9550 nM (active),8510 nM (active),–
CC(C)c1cnn2c(NCc3ccccc3)cc(N[C@@H](CO)[C@H](O)CO)nc12,inactive,743 nM (active),–,369 nM (active),585 nM (active),522 nM (active),293 nM (active),827 nM (active),–
c1ccc2c(CCNc3ccc(Nc4ccncc4)cc3)c[nH]c2c1,inactive,18700 nM (active),–,–,–,–,–,–,–
CN(C1CCc2c(c3ccccc3n2CC(=O)O)C1)S(=O)(=O)c1ccc(F)cc1 (configuration not stated),inactive,3720 nM (active),–,–,–,–,–,–,–
Cc1nc2ccc(CN(C)c3ccc(C(=O)N[C@@H](CCC(=O)O)C(=O)O)s3)cc2c(=O)[nH]1,inactive,inactive,inactive,82.7 nM (active),18.5 nM (active),inactive,inactive,inactive,–
COc1cccc(-c2ccc(NC(=O)C3=C(C(=O)O)CCC3)c(F)c2)c1,inactive,–,–,–,2930 nM (active),inactive,inactive,inactive,inactive
CC(C)c1nn(-c2c(Cl)cccc2Cl)c2nc(Cc3ccc(OCCO)cc3)[nH]c(=O)c12,inactive,372 nM (active),inactive,131 nM (active),117 nM (active),82.7 nM (active),41.4 nM (active),208 nM (active),inactive
CNC(=O)CN1CCC(Oc2cc3c(Nc4cccc(Cl)c4F)ncnc3cc2OC)CC1,inactive,46.9 nM (active),1040 nM (active),inactive,1470 nM (active),inactive,1170 nM (active),inactive,–
CC(C)c1ccccc1Cc1cc(C(=O)Nc2ccc(S(=O)(=O)c3ccccc3C(C)(C)C)cc2)c(O)c(O)c1O,inactive,18700 nM (active),–,–,–,–,–,–,–
CC1(O)CC(c2nc(-c3ccc4ccc(-c5ccccc5)nc4c3)c3c(N)nccn23)C1 (configuration not stated),inactive,935 nM (active),–,–,–,–,–,–,–
Cc1cc(Nc2nc(N[C@@H](C)c3ccc(F)cc3)c(C#N)cc2F)n[nH]1,14800 nM (active),5900 nM (active),–,–,–,–,–,–,–

SMILES,Potency [1],Potency [2],Potency [3],Potency [4],Potency [5],Potency [6],Potency [7],Potency [8],Potency [9]
Cc1[nH]c2ccccc2c1CCNCc1ccc(C=CC(=O)NO)cc1,1870 nM (active),235 nM (active),117 nM (active),329 nM (active),82.7 nM (active),737 nM (active),261 nM (active),–,–
O=c1c2ccccc2nc2n1CCc1c-2[nH]c2ccccc12,inactive,inactive,–,–,–,–,–,–,–
Nc1ccn([C@@H]2CS[C@H](CO)O2)c(=O)n1,inactive,inactive,–,–,–,–,–,–,–
CNC(=O)c1c(F)cccc1Nc1nc(Nc2cc3c(cc2OC)CCN3C(=O)CN(C)C)nc2[nH]ccc12,inactive,148 nM (active),465 nM (active),11700 nM (active),414 nM (active),–,208 nM (active),–,2960 nM (active)
CNC(=O)c1nn(C)c2c1C(C)(C)Cc1cnc(Nc3ccc(N4CCN(C)CC4)cc3)nc1-2,inactive,11800 nM (active),–,928 nM (active),1170 nM (active),9270 nM (active),1850 nM (active),9270 nM (active),–
CC(=O)OCC(=O)[C@@]1(O)[C@H](C)C[C@H]2[C@@H]3C=C(C)C4=Cc5c(cnn5-c5ccccc5)C[C@]4(C)[C@@H]3[C@@H](O)C[C@@]21C,inactive,18700 nM (active),10400 nM (active),13100 nM (active),2930 nM (active),32900 nM (active),13100 nM (active),18500 nM (active),–
Nc1ccn([C@@H]2O[C@H](CO)[C@H](O)C2(F)F)c(=O)n1,inactive,inactive,–,58.5 nM (active),–,–,–,–,inactive
C=CC(=O)Nc1cc2c(Nc3ccc(F)c(Cl)c3)ncnc2cc1C#CC(C)(C)N1CCN(C)CC1,inactive,9350 nM (active),5370 nM (active),4270 nM (active),1910 nM (active),17000 nM (active),5370 nM (active),4790 nM (active),–
C=C1C(=CC=C2CCC[C@]3(C)[C@@H]([C@H](C)C=C[C@H](C)C(C)C)CC[C@@H]23)C[C@@H](O)C[C@@H]1O,inactive,935 nM (active),–,–,–,–,–,20800 nM (active),3720 nM (active)
COc1ccc(-c2cc3c(C)nc(N)nc3n(C3CCC(OCCO)CC3)c2=O)cn1 (configuration not stated),–,118 nM (active),inactive,1170 nM (active),–,inactive,inactive,inactive,–
CCOc1cc2ncc(C#N)c(Nc3ccc(F)c(Cl)c3)c2cc1NC(=O)C=CCN(C)C,–,1870 nM (active),–,–,65.7 nM (active),208 nM (active),inactive,–,–
CNC(=O)c1cc(Oc2ccc(NC(=O)Nc3cc(C(C)(C)C)nn3-c3ccc4ncccc4c3)c(F)c2)ccn1,–,23500 nM (active),–,–,–,–,–,–,–
CN1CC[C@@H](c2c(O)cc(O)c3c(=O)cc(-c4ccccc4Cl)oc23)[C@@H](O)C1,–,296 nM (active),261 nM (active),522 nM (active),414 nM (active),737 nM (active),465 nM (active),465 nM (active),inactive
CCC1=C[C@@H]2CN(C1)Cc1c([nH]c3ccccc13)[C@@](C(=O)OC)(c1cc3c(cc1OC)N(C)[C@@H]1[C@@](O)(C(=O)OC)[C@H](OC(C)=O)[C@]4(CC)C=CCN5CC[C@]31[C@@H]54)C2,–,–,–,329 nM (active),5220 nM (active),–,–,657 nM (active),–
CC(C)c1cc(-c2n[nH]c(=O)n2-c2ccc3c(ccn3C)c2)c(O)cc1O,–,–,–,18500 nM (active),inactive,–,inactive,–,–
CC(C)(C)c1cnc(CSc2cnc(NC(=O)C3CCNCC3)s2)o1,–,590 nM (active),165 nM (active),414 nM (active),329 nM (active),369 nM (active),261 nM (active),1170 nM (active),inactive
CN(C)CCCN=c1c2ccccc2n(C)c2[nH]c(=O)n(C)c(=O)c12,–,9350 nM (active),23300 nM (active),–,–,23300 nM (active),23300 nM (active),inactive,–
CC(C)CC(=O)Nc1n[nH]c2c1CN(C(=O)C1CCN(C)CC1)C2(C)C,–,3720 nM (active),inactive,1040 nM (active),–,2930 nM (active),–,–,inactive
COc1cc2nccc(Oc3ccc(NC(=O)C4(C(=O)Nc5ccc(F)cc5)CC4)cc3)c2cc1OC,–,9350 nM (active),inactive,18500 nM (active),–,inactive,–,–,–
O=C(Nc1ncc(-c2cc(C(F)F)nn2-c2c(Cl)cccc2Cl)s1)C1CC1,–,–,1170 nM (active),293 nM (active),414 nM (active),–,4650 nM (active),329 nM (active),inactive
O=C(c1ccc(Nc2nccc(-c3cc4ccccc4s3)n2)cc1)N1CCC(N2CCCC2)CC1,–,18700 nM (active),–,–,–,–,–,–,23500 nM (active)
Cc1nc2cnc3ccc(C#Cc4cccnc4)cc3c2n1-c1ccc(C(C)(C)C#N)cc1,–,83.3 nM (active),12000 nM (active),2690 nM (active),1700 nM (active),–,3020 nM (active),13500 nM (active),–
